In the library only some 11% were active in any assay of this set; here they are far more common.
Tau fluor cs: Counterscreen qHTS for Inhibitors of Tau Fibril Formation, Fluorescence Polarization; tau K18 P301L Alexa594 fluorescence, heparin fibrillization; Potency, µM (top dose mostly 57.7 µM), for inactives: at the top dose activity change, negative = decrease; AID 1463, 2008; hit rate 0.93% among 280,000; note: potency is the fitted concentration of half-maximal effect; nearly all actives have a fitted effect of over 55% in size
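Human K18 P301L tau (15 uM unlabeled plus 0.24 uM Alexa 594-labeled, final) in 100 mM sodium acetate pH 7 was mixed with compound and 20 uM heparin and incubated 6 hr at 37 C.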
FBPA coupling cs: qHTS Assay for Inhibitors of Fructose-1,6-bisphosphate Aldolase from Giardia Lamblia: Coupling assay counterscreen; coupling enzyme system counterscreen, AmpLite Red fluorescence; activity change, negative = inhibition, % at 58.2 µM, hits read low; hit rate 0.67% among 290,000; in the data active = activity change below about -30%
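Final compound at 57.5 uM, incubated 10 min at RT with coupling enzyme reagent (glyceraldehyde-3-phosphate), then 20 min with substrate and AmpLite Red detection. Fluorescence read at 525/598 nm; tests interference with the coupling assay, not aldolase inhibition.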
Tau ThT inhib: qHTS for Inhibitors of Tau Fibril Formation, Thioflavin T Binding. Microtubule-associated protein tau (Homo sapiens), P10636. recombinant tau K18 P301L (four-repeat tau fragment), heparin-induced fibrillization, ThT fluorescence. Potency, µM (doses to about 57.4 µM), inactives show at the top dose activity, negative = inhibition, usual class: inhibitors. hit rate 2.1% among 270,000; note: potency is the fitted concentration of half-maximal effect; nearly all actives have a fitted effect of over 55% in size
Target sequence (P10636 561-689 P618L limits assumed): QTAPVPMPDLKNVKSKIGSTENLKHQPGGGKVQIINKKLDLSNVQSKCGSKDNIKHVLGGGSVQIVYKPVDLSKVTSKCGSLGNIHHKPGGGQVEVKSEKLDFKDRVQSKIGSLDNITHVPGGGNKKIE
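Aggregation was driven by heparin (20 uM final) acting on recombinant tau […] bearing P301L in 100 mM sodium acetate pH 7; fibrils were detected with Thioflavin T.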
Tau FP inhib: qHTS for Inhibitors of Tau Fibril Formation, Fluorescence Polarization | K18 P301L tau heparin fibrillization, Alexa594 FP, 6 h | Microtubule-associated protein tau (Homo sapiens), P10636 | Potency, µM (doses to about 57.7 µM), inactives show top-dose activity, negative = inhibition, actives largely listed as inhibitors | hit rate 0.39% among 280,000; note: potency is the fitted concentration of half-maximal effect; nearly all actives have a fitted effect of over 55% in size
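Recombinant K18 P301L […], labeled with Alexa 594 at 0.24 uM over 15 uM unlabeled; heparin inducer 20 uM final; 37 C, 6 hr; FP endpoint.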
Sfp PPTase inh: qHTS Assay for Inhibitors of Bacillus subtilis Sfp phosphopantetheinyl transferase (PPTase); 4'-phosphopantetheinyl transferase ffp (Bacillus subtilis), Q9F4F7; Potency, µM, inactives show largest response in the series, negative = inhibition, actives largely listed as inhibitors; Biochemical Sfp PPTase activity, qHTS; hit rate 3.5% among 310,000; AID 1490, 2009;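 note: the enzyme is Sfp with the accession as filed and its product quenches rhodamine fluorescence; potency is the fitted concentration of half-maximal effect; 0% = enzyme reaction without inhibitor and -100% = no enzyme wells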
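Step 1, compound plus 15 nM Sfp-PPTase, 15 min, room temperature. Step 2, add rhodamine-CoA (5 uM) and BHQ-2-YbbR (12.5 uM). Step 3, read 525/598 nm fluorescence at 0 and 30 min.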
G9a inh: qHTS Assay for Inhibitors of Histone Lysine Methyltransferase G9a; G9a H3K9 monomethylation, AlphaScreen, 2 h; Histone-lysine N-methyltransferase EHMT2 (Homo sapiens), Q96KQ7; hit rate 8.8% among 350,000; Potency, µM (highest dose often 102 µM), without a hit: at the top dose activity, negative = inhibition, hits mostly inhibitors; note: potency is the fitted concentration of half-maximal effect; nearly all actives have a fitted effect of over 75% in size
Target sequence (Q96KQ7 913-1193 limits assumed): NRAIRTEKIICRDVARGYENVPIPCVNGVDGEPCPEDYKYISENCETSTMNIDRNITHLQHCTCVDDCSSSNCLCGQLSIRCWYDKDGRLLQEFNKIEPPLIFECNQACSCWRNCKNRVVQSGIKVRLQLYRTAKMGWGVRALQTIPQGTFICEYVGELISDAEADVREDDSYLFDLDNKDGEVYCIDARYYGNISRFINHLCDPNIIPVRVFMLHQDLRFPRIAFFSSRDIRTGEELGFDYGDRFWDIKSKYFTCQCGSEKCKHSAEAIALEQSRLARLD
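Methyltransferase reactions run at room temperature for 2 h (20 nM enzyme, 500 nM biotin-H3K9 peptide, 20 uM SAM) after a 15 min compound preincubation; product detected by AlphaScreen beads and anti-H3K9me1 antibody.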
Active calls of the source: *; ? = inconclusive; · = no result given; ! = not confirmed by another sample; [ ] = dose if it differs, or a comment. Unless noted, calls come from the whole dose curve; as a rule, active = well fitted curve in the direction sought with a large enough effect; inconclusive = small, poorly fitted or top-dose-only effect, or another doubt; inactive = no such curve, though single readings can be large; an effect the other way counts as inactive or inconclusive. Unless noted, % is set by controls: 0 for no effect and ±100 for the full control effect.

SMILES | Tau fluor cs | FBPA coupling cs | Tau ThT inhib | Tau FP inhib | Sfp PPTase inh | G9a inh
Cc1c(NC(=O)/C(C#N)=C/c2ccccc2)c(=O)n(-c2ccccc2)n1C | -3% | 1 | -9% | -7% | -4% | 71µM*
O=c1c2cn[nH]c2[nH]c(=S)n1-c1ccccc1F | -21% | 2 | ? | 3% | -12% | 8.9µM*
CCNc1nc(NCC)nc(N(C#N)C(C)C)n1 | 15% | 0 | · | -3% | 10% | 12%
O=C1[C@H]2[C@@H](C(=O)N1c1cccc3ccccc13)C1(C(=O)c3ccccc3C1=O)N1CCC[C@@H]21 | -12% | -10 | ? | -4% | ? | 40µM*
Cc1ccc(-n2c(SCn3nnc4ccccc4c3=O)nnc2-c2cccnc2)c(C)c1 | -6% | -2 | -16% | 4% | -28% | 3%[59 µM]
O=C(NCc1ccc(Cl)cc1)c1ccc2c(Cl)c3c(nc2c1)CCCC3 | -11% | · | -10% | 8% | · | 8%[59 µM]
NNC(=O)c1sc(-c2ccccc2)cc1N | -20% | -1 | ? | 13% | 6% | ?
Cc1ccc(NC(=O)C2CCN(C(=O)[C@@H]3Cc4ccccc4CN3)CC2)cc1 | · | 5 | · | · | 2% | 56µM*
Cc1ccc2[nH]c3c(=O)n(CC(=O)N4CCCCC4)ncc3c2c1 | 2% | · | 9% | -4% | · | -10%[59 µM]
CCn1c2c(c(=O)n3ncc(C(=O)Nc4cc(Cl)ccc4OC)c13)CN(Cc1ccc(OC)cc1)CC2 | -9% | · | -11% | -5% | · | -4%[59 µM]
Cc1ccc(CCNS(=O)(=O)c2cc(-c3cc(C)no3)ccc2C)cc1 | -21% | · | 6% | -9% | · | 0%[59 µM]
Cc1cc(C)c[n+](-c2[nH]c(=O)sc2/C=N/N=C(\N)[S-])c1 | 3% | 2 | -7% | -9% | 25µM* | 40µM*
CC(C)(C)c1ccc(OCCCC(=O)Nc2cccc(S(=O)(=O)N3CCOCC3)c2)cc1 | · | · | · | · | · | 2%
CCCCOc1ccc(-c2c(C#N)c(N)nc(SCC(N)=O)c2C#N)cc1 | ? | 4 | -11% | 22µM* | -15% | 30%[59 µM]
Cc1ccc(Cl)c(OCCN2CCCC(C)C2)c1 (centres undefined) | 8% | 2 | 10% | 1% | -15% | 13µM*
COc1ccc(-c2cn[nH]c2-c2ccc(OC)cc2O)cc1 | · | 3 | · | · | 12% | 36%
CCN(CCO)c1ccc(NC(=S)Nc2cccc(S(=O)(=O)N(C)C)c2)cc1 | ? | -41* | 14µM* | ? | 50µM* | ?
COc1ccc(N/N=C(/N=Nc2nc(C)cc(=O)[nH]2)c2ccccc2)cc1 | ? | -11 | 4.5µM* | 3% | 5% | ?
CC(CC(=O)NCc1ccc(Cl)cc1)c1ccccc1 (centres undefined) | · | 0 | · | · | 16% | 39%
CN(C)c1ccc(C(c2ccc(N(C)C)cc2)c2ccc([N+](=O)[O-])cc2)cc1 | ? | -4 | -6% | 7% | 10% | 5µM*
Cc1ccc(C)c(NC(=O)COC(=O)c2cc(=O)c3ccccc3o2)c1 | · | · | · | · | · | -40%
CCc1cc(-c2[nH]ncc2-c2ccc([N+](=O)[O-])cc2)c(O)cc1OC | · | -5 | · | · | -23% | 50µM*
CCCc1cc(C(=O)Cc2nc3ccccc3s2)c(O)cc1O | 20µM*[quencher] | · | 25µM* | 0% | 16% | 31%
O=C1/C(=C\c2cc(Cl)c(O)c(Cl)c2)SC(=S)N1Cc1ccccc1 | · | 6 | · | · | ? | 14µM*
CCOC(=O)c1cc(C#N)c(SCC(=O)OC)[nH]c1=O | -11% | 12 | ? | -3% | 50µM* | ·
SMILES | Tau fluor cs | FBPA coupling cs | Tau ThT inhib | Tau FP inhib | Sfp PPTase inh | G9a inh
COc1cc(/C=N\n2nnnc2N)ccc1OCc1ccc(F)cc1 | -25% | 4 | -17% | -4% | -18% | 0%[59 µM]
CCCCn1c(SCC(=O)c2ccc(O)cc2O)nc2cc(S(N)(=O)=O)ccc21 | · | -17 | · | · | -22% | -11%
CCOc1ccc2nc(N(CCN(C)C)C(=O)c3ccc4c(c3)CCCC4)sc2c1 | · | · | · | · | 50µM* | 40µM*
S=C(NCC1CCCO1)N1CCN(c2nc(-c3ccccc3)cs2)CC1 (centres undefined) | ? | 0 | ? | -1% | 6% | 50µM*
Cc1ccccc1N=Cc1cc2c(cc1[N+](=O)[O-])OCO2 | -5% | -5 | -11% | -2% | -10% | 45µM*
COc1ccc(N2CCN(C(=O)CSc3n[nH]c(-c4ccccc4)n3)CC2)cc1 | -23% | · | ? | 8% | · | 16µM*
C/C(=N\NC(N)=S)C1=CCC2C3CC[C@H]4CC(O)CC[C@]4(C)C3CC[C@]12C (some centres undefined) | · | 0 | · | · | 40µM* | 8.9µM*
Cc1c(CC(=O)N2CCCCC2)c(=O)oc2cc3occ(C(C)(C)C)c3cc12 | 0% | · | -3% | -4% | · | 5%[59 µM]
COc1ccc(NC(=O)CSc2nnc(Cc3cccn3C)n2-c2ccc(C)cc2)cc1OC | -16% | 3 | -10% | -4% | -5% | ?
COc1ccc(S(=O)(=O)N2CCOCC2)cc1NC(=O)c1sccc1C | · | · | · | · | · | 7%[0.501 µM]
O=C1C=C(N2CCN(C3=CC(=O)CCC3)CC2)CCC1 | -26% | -1 | 25µM* | ? | -20% | ?
O=c1c2ccccc2nnn1CSc1nnc(-c2cccnc2)n1-c1ccccc1F | 0% | -2 | 1% | 1% | 14% | 50µM*
Cc1ccsc1C1NC(=O)c2c(sc3c2CCCC3)N1 (centres undefined) | -28% | 0 | 3.2µM* | ? | 45µM* | ?
Cc1ccc(NCC(=O)N=Nc2c(O)[nH]c3ccc([N+](=O)[O-])cc23)cc1 | 25µM*[quencher] | -31* | 16µM* | 3% | -51% | ·
Cc1ccc2c(c1)c1c(c(=O)n(Cc3ccccc3)c(=O)n1Cc1cccc(C(F)(F)F)c1)n2C | -5% | · | 3% | -4% | · | -2%[59 µM]
CCc1ccccc1NC(=O)CSc1nc2ccccc2nc1Cc1cccc(OC)c1 | -3% | · | -1% | 5% | · | 11%[59 µM]
Cc1ccc(S(=O)(=O)c2cc3cc(C(=O)Nc4ccc(C)cc4C)ccc3oc2=O)cc1 | 3% | · | 0% | -2% | · | -22%[59 µM]
CC(=O)N[C@H](Cc1c[nH]c2ccccc12)C(N)=O | -8% | 2 | 5% | -5% | 15% | -1%[2.33 µM]
N#Cc1ccc(C(=O)Nc2nnc(-c3ccccn3)o2)cc1 | -10% | 1 | -4% | -6% | 20% | 50µM*
O=C(CSc1ncnc2c1oc1ccccc12)c1cccs1 | -10% | -1 | -6% | -9% | 18% | -46%
O=C(CC1C(=O)NCCN1Cc1ccc(-c2ccccc2)cc1)NCCOc1cccnc1 (centres undefined) | -16% | -6 | -19% | -12% | -14% | 50µM*
